# PubChem BioAssay (Tox21)
# Unmarked numbers belong to inactive results. Records with an inconclusive call do not appear. Where a call stands in place of a potency, no number is given. Active and inactive are the calls of the source. Unless noted, calls follow the shape of the dose curve; as a rule, active = well fitted curve in the direction sought with a large enough effect in the repeat runs; inconclusive = weak or mixed curves; inactive = no such curve, though single readings can be large; an effect the other way counts as inactive or inconclusive.
# Tests used:
# [1] = qHTS assay for small molecules that induce genotoxicity in human embryonic kidney cells expressing luciferase-tagged ATAD5 (AID 651632); also: nearly all actives have a fitted effect of over 15% in size
# How it was run: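 ATAD5-luc HEK293T, 2,000 cells/well; cpd or DMSO pin-transferred; 16 hr, 37C/5% CO2; Amplite 30 min RT; luminescence.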
# [2] = qHTS assay for small molecule agonists of the p53 signaling pathway - cell viability (AID 651633; calls by dose curve; also: nearly all actives have a fitted effect of over 30% in size; also: potency is read from the fitted curve at half-maximal effect;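 as to activity change, negative = cytotoxicity: p53RE-bla HCT reporter cells with a stable beta-lactamase p53 reporter; series mostly up to about 83 µM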)
# How it was run: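 p53RE-bla cells were treated with compound for 16 hours at 37 C. Cytotoxicity was then measured as CellTiter-Glo luminescence after 30 min at room temperature.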
# [3] = qHTS assay for small molecules that induce genotoxicity in human embryonic kidney cells expressing luciferase-tagged ATAD5 - cell viability (AID 651634; calls by dose curve; also: nearly all actives have a fitted effect of over 25% in size)
# How it was run: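 Fluorescence from CellTiter-Fluor, reporting protease activity within live cells, served as the viability read-out. HEK293T cells carrying luciferase-tagged ATAD5 had been treated with compound for 15.5 hr at 37C.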
# [4] = qHTS assay for small molecule disruptors of the mitochondrial membrane potential - cell viability (AID 720634; calls by dose curve;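 also: human HepG2 liver cancer cells; series mostly up to about 83 µM; nearly all actives have a fitted effect of over 20% in size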)
# How it was run: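 Cells: HepG2, 2,000/well, attached overnight. Compound 1 hr, 37 C/5% CO2. +m-MPI dye, +CellTiter-Glo 30 min RT. Readout: luminescence (ATP).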
# [5] = qHTS assay for small molecule disruptors of the mitochondrial membrane potential (AID 720635)
# How it was run: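 HepG2 cells exposed to compound 1 hr at 37C, then Mito-MPS dye 30 min. Ratio read of aggregate (540/590 nm) versus monomer (490/535 nm) fluorescence.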
# [6] = qHTS assay to test for compound auto fluorescence at 590 nm (red) in HepG2 cells (AID 720674)
# How it was run: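 HepG2 cells, 2,000 per well in MEM with 10% FBS, attached overnight at 37 C, then got 23 nL compound or DMSO. After 1 hr at 37 C, 5% CO2, red fluorescence was read at 540/590 nm against Rose Bengal sodium as reference.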
# [7] = qHTS assay to test for compound auto fluorescence at 535 nm (green) in HepG2 cells (AID 720675)
# [8] = qHTS assay to test for compound auto fluorescence at 460 nm (blue) in HEK293 cells (AID 720678)
# How it was run: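 Triamterene serves as the blue fluorophore standard. Compound signal at 405/460 nm is read in HEK293 wells (2,000 cells, 10% dialyzed FBS) after overnight treatment at 37C.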
# [9] = qHTS assay to test for compound auto fluorescence at 590 nm (red) in HEK293 cells (AID 720679)
# How it was run: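 We plated HEK293 cells in 10% dialyzed FBS medium, let them adhere for 4-5 hr, then added 23 nL compound. Overnight at 37C and 5% CO2 preceded fluorescence measurement at 540/590nm.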
# [10] = qHTS assay to test for compound auto fluorescence at 535 nm (green) in HEK293 cells (AID 720680)
# [11] = qHTS assay to test for compound auto fluorescence at 460 nm (blue) in HEK293 cell free culture (AID 720681)
# How it was run: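 Compounds were added to cell-free DMEM with 10% FBS and fluorescence read directly. The blue channel used 405 nm excitation and 460 nm emission, with triamterene as the reference fluorophore.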
# [12] = qHTS assay to test for compound auto fluorescence at 535 nm (green) in HEK293 cell free culture (AID 720682)
# How it was run: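 Intrinsic compound fluorescence is measured in culture medium containing 10% FBS, with excitation at 485 nm and detection at 535 nm, referenced to fluorescein.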
# [13] = qHTS assay to test for compound auto fluorescence at 590 nm (red) in HEK293 cell free culture (AID 720683)
# How it was run: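 Cell-free wells of DMEM with 10% FBS received compound, and intrinsic fluorescence was read at excitation/emission 540/590 nm. Values expressed as equivalence to Rose Bengal sodium.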
# [14] = qHTS assay to test for compound auto fluorescence at 590 nm (red) in HepG2 cell free culture (AID 720684)
# How it was run: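 Compound was pinned into wells holding MEM with 10% FBS and no cells, and red fluorescence was read at Ex/Em 540/590 nm. Signal is expressed as auto fluorescence equivalency relative to Rose Bengal sodium.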
# [15] = qHTS assay to test for compound auto fluorescence at 460 nm (blue) in HepG2 cell free culture (AID 720685)
# How it was run: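 Compound (23 nL) or DMSO pinned into cell-free MEM with 10% FBS; blue fluorescence read at 405/460 nm excitation/emission, expressed as auto-fluorescence equivalency to triamterene.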
# [16] = qHTS assay to test for compound auto fluorescence at 535 nm (green) in HepG2 cell free culture (AID 720686)
# [17] = qHTS assay to test for compound auto fluorescence at 460 nm (blue) in HepG2 cells (AID 720687)
# How it was run: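 HepG2 cells in MEM with 10% FBS, attached overnight at 37 C, were exposed to compound or DMSO for 1 hr at 37 C, 5% CO2. Blue fluorescence was read at 405/460 nm, with triamterene as reference fluorophore.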
# [18] = biological target: Glucocorticoid receptor (Homo sapiens) (UniProt P04150); experiment: qHTS assay to identify small molecule agonists of the glucocorticoid receptor (GR) signaling pathway (AID 720691; active = well fitted activation curve with a large enough effect in the signal ratio in the repeat runs, not every such curve was filed as active; the % refers to the signal ratio)
# How it was run: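 Fluorescence intensity from LiveBLAzer B/G FRET substrate (2 h, room temperature) reports beta-lactamase expression driven by the glucocorticoid response element in GR-bla HeLa cells after 18 h compound exposure at 37 C.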
# [19] = biological target: Glucocorticoid receptor (Homo sapiens) (UniProt P04150); experiment: qHTS assay to identify small molecule antagonists of the glucocorticoid receptor (GR) signaling pathway (AID 720692; active = well fitted inhibition curve with a large enough effect in the signal ratio in the repeat runs, not every such curve was filed as active; the % refers to the signal ratio)
# How it was run: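 HeLa GR-bla cells; cmpd + dex 5 nM final, 18 h 37 C; LiveBLAzer B/G FRET substrate 2 h RT; fluorescence intensity read. Antagonist mode, qHTS.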
# [20] = qHTS assay for small molecule agonists of the p53 signaling pathway (AID 651631; calls by dose curve; also: nearly all actives have a fitted effect of over 15% in size; also: potency is read from the fitted curve at half-maximal effect)
# How it was run: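 Fluorescence intensity from cleaved LiveBLAzer B/G substrate (2 h, room temperature) served as the signal. Beforehand, HCT-116 reporter cells bearing p53 response elements were treated 16 h at 37 °C with DMSO-dissolved compounds.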
# Sequence of Glucocorticoid receptor (Homo sapiens) (P04150 whole entry, looked up): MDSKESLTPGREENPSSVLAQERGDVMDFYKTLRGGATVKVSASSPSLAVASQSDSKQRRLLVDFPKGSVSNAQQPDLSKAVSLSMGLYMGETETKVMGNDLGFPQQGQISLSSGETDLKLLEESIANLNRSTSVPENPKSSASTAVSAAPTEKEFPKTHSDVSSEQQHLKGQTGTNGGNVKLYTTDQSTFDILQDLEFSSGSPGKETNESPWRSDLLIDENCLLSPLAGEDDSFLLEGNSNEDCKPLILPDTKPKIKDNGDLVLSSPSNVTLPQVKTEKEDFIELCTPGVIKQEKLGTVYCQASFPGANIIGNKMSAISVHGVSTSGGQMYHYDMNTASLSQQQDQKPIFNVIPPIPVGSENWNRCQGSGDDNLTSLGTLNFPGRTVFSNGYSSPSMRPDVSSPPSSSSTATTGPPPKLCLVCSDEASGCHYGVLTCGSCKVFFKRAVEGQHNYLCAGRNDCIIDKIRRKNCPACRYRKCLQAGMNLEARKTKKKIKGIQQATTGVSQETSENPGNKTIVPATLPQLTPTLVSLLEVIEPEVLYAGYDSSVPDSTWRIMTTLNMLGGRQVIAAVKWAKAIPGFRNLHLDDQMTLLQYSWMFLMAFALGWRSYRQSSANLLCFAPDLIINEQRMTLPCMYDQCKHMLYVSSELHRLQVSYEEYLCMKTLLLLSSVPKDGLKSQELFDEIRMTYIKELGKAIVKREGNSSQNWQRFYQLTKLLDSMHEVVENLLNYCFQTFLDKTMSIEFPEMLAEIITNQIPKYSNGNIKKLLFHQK
compound,measurement,setting,value
CC(Cl)C(Cl)Cl (stereo not given),Potency,[1],inactive
same,Potency,[2],inactive
same,Potency,[3],inactive
same,Potency,[4],inactive
same,Potency,[5],inactive
same,outcome,[6],inactive
same,outcome,[7],inactive
same,Potency,[8],inactive
same,outcome,[9],inactive
same,outcome,[10],inactive
same,Potency,[11],inactive
same,outcome,[12],inactive
same,outcome,[13],inactive
same,outcome,[14],inactive
same,Potency,[15],inactive
same,outcome,[16],inactive
same,Potency,[17],inactive
same,Potency,[18],inactive
same,Potency,[19],inactive
O=C(O)C(Cc1cc(I)c(O)c(I)c1)c1ccccc1 (stereo not given),Potency,[1],inactive
same,Potency,[2],inactive
same,Potency,[3],inactive
same,Potency,[4],inactive
same,Potency,[5],inactive
same,outcome,[6],inactive
same,outcome,[7],inactive
same,outcome,[9],inactive
same,outcome,[10],inactive
same,Potency,[11],inactive
same,outcome,[12],inactive
same,outcome,[13],inactive
same,outcome,[14],inactive
same,Potency,[15],inactive
same,outcome,[16],inactive
same,Potency,[17],inactive
same,Potency,[18],inactive
same,Potency,[19],inactive
CC1CN(c2cc3c(cc2F)c(=O)c(C(=O)O)cn3-c2ccc(F)cc2F)CCN1 (stereo not given),Potency,[1],inactive
same,Potency,[2],inactive
same,Potency,[3],inactive
same,Potency,[4],inactive
same,Potency,[5],inactive
same,outcome,[6],inactive
same,outcome,[7],inactive
same,Potency,[8],inactive
same,outcome,[10],inactive
same,Potency,[11],inactive
same,outcome,[12],inactive
same,outcome,[13],inactive
same,outcome,[14],inactive
same,Potency,[15],inactive
same,outcome,[16],inactive
same,Potency,[17],inactive
same,Potency,[18],inactive
same,Potency,[19],inactive
Nc1nc(Cl)nc2c1ncn2[C@@H]1O[C@H](CO)[C@@H](O)[C@@H]1F,Potency,[20],84.1 nM (active)
same,Potency,[2],133 nM (active)
same,Potency,[3],inactive
same,Potency,[4],inactive
same,outcome,[6],inactive
same,outcome,[7],inactive
same,Potency,[8],inactive
same,outcome,[9],inactive
same,outcome,[10],inactive
same,outcome,[12],inactive
same,outcome,[14],inactive
same,Potency,[15],inactive
same,outcome,[16],inactive
same,Potency,[17],inactive
C=CCCCCCCCCCCCCCCCC,activation,[1],2.36% [at 8.08 µM]
same,"activity change, negative = cytotoxicity",[2],16.1% [at 8.08 µM]
same,"activity, negative = cytotoxicity",[3],7.59% [at 8.08 µM]
same,"activity change, negative = cytotoxicity",[4],11.3% [at 8.08 µM]
same,"fluorescence, relative to Rose Bengal",[6],0.0868% [at 3.72 µM]
same,"fluorescence, % of fluorescein control",[7],-0.0078% [at 3.72 µM]
same,"fluorescence, % of triamterene",[8],0.18% [at 3.72 µM]
same,"fluorescence, % of fluorescent control",[9],0.277% [at 3.72 µM]
same,"fluorescence, % of fluorescein",[10],0.013% [at 3.72 µM]
same,"fluorescence, % of fluorescent control",[11],-0.189% [at 3.72 µM]
same,activity change,[12],-0.098% [at 3.72 µM]
same,"fluorescence, % of fluorescent control",[13],-0.0981% [at 3.72 µM]
same,"fluorescence, % of Rose Bengal",[14],0.0296% [at 3.72 µM]
same,"fluorescence, % of fluorescent control",[15],-0.0068% [at 3.72 µM]
same,"fluorescence, % of fluorescein control",[16],-0.0312% [at 3.72 µM]
same,"fluorescence, % of fluorescent control",[17],0.0871% [at 3.72 µM]
CCCCC1C(=O)N(c2ccccc2)N(c2ccc(O)cc2)C1=O (stereo not given),Potency,[20],12700 nM (active)
same,Potency,[3],inactive
same,Potency,[4],inactive
same,"fluorescence, relative to Rose Bengal",[6],-0.0374% [at 18.6 µM]
same,"fluorescence, % of fluorescein control",[7],-0.0204% [at 18.6 µM]
same,"fluorescence, % of triamterene",[8],-0.133% [at 18.6 µM]
same,"fluorescence, % of fluorescent control",[9],-0.0017% [at 18.6 µM]
same,"fluorescence, % of fluorescein",[10],-0.124% [at 18.6 µM]
same,"fluorescence, % of fluorescent control",[11],-0.0788% [at 18.6 µM]
same,activity change,[12],-0.39% [at 18.6 µM]
same,"fluorescence, % of fluorescent control",[13],0.0102% [at 18.6 µM]
same,"fluorescence, % of Rose Bengal",[14],-0.239% [at 18.6 µM]
same,"fluorescence, % of fluorescent control",[15],-0.111% [at 18.6 µM]
same,"fluorescence, % of fluorescein control",[16],-0.17% [at 18.6 µM]
same,"fluorescence, % of fluorescent control",[17],-0.0848% [at 18.6 µM]
same,Potency,[18],inactive
CC(C)=CC=O,Potency,[1],inactive
same,Potency,[2],inactive
same,Potency,[3],inactive
same,Potency,[4],inactive
same,Potency,[5],inactive
same,outcome,[6],inactive
same,outcome,[7],inactive
same,Potency,[8],inactive
same,outcome,[9],inactive
same,outcome,[10],inactive
same,outcome,[12],inactive
same,outcome,[13],inactive
same,outcome,[14],inactive
same,Potency,[15],inactive
same,outcome,[16],inactive
same,Potency,[17],inactive
same,Potency,[18],inactive
CC(=O)Nc1ccccc1C,Potency,[20],inactive
same,Potency,[2],inactive
same,Potency,[3],inactive
same,Potency,[4],inactive
same,outcome,[6],inactive
same,outcome,[7],inactive
same,Potency,[8],inactive
same,outcome,[9],inactive
same,outcome,[10],inactive
same,Potency,[11],inactive
same,outcome,[12],inactive
same,outcome,[13],inactive
same,outcome,[14],inactive
same,Potency,[15],inactive
same,outcome,[16],inactive
same,Potency,[17],inactive
same,Potency,[18],inactive
same,Potency,[19],inactive
CC(=O)Oc1ccc(C(=C2CCCCC2)c2ccc(OC(C)=O)cc2)cc1,Potency,[20],inactive
same,Potency,[2],inactive
same,Potency,[4],inactive
same,Potency,[5],inactive
same,outcome,[6],inactive
same,outcome,[7],inactive
same,Potency,[8],inactive
same,outcome,[10],inactive
same,Potency,[11],inactive
same,outcome,[12],inactive
same,outcome,[13],inactive
same,outcome,[14],inactive
same,Potency,[15],inactive
same,outcome,[16],inactive
same,Potency,[17],inactive
CO/N=C1\CN(c2nc3c(cc2F)c(=O)c(C(=O)O)cn3C2CC2)CC1CN (stereo not given),Potency,[1],inactive
same,Potency,[2],inactive
same,Potency,[3],inactive
same,Potency,[4],inactive
same,Potency,[5],inactive
same,outcome,[6],inactive
same,outcome,[7],inactive
same,Potency,[8],inactive
same,outcome,[9],inactive
same,outcome,[10],inactive
same,Potency,[11],inactive
same,outcome,[12],inactive
same,outcome,[14],inactive
same,Potency,[15],inactive
same,outcome,[16],inactive
same,Potency,[17],inactive
same,Potency,[18],inactive
O=C(/C=C/c1ccccc1)OCCCc1ccccc1,Potency,[1],inactive
same,Potency,[2],inactive
same,Potency,[3],inactive
same,Potency,[4],inactive
same,Potency,[5],inactive
same,outcome,[6],inactive
same,outcome,[7],inactive
same,outcome,[9],inactive
same,outcome,[10],inactive
same,outcome,[12],inactive
same,outcome,[13],inactive
same,outcome,[14],inactive
same,Potency,[15],inactive
same,outcome,[16],inactive
same,Potency,[17],inactive
same,Potency,[18],inactive
O=C(C(=O)c1ccccc1)c1ccccc1,Potency,[20],inactive
same,Potency,[2],inactive
same,Potency,[3],inactive
same,Potency,[4],inactive
same,outcome,[6],inactive
same,outcome,[7],inactive
same,outcome,[9],inactive
same,outcome,[10],inactive
same,Potency,[11],inactive
same,outcome,[12],inactive
same,outcome,[13],inactive
same,outcome,[14],inactive
same,Potency,[15],inactive
same,outcome,[16],inactive
same,Potency,[17],inactive
same,Potency,[18],inactive
